In PMC7862700, “An all-to-all approach to the identification of sequence-specific readers for epigenetic DNA modifications on cytosine”:

Experiments:
Test in all cases: DAPPL (digital affinity profiling via proximity ligation, sequencing); 10 mM Tris-HCl pH 7.5, 50 mM NaCl, 1 mM DTT, 4% glycerol, room temperature, 30 min; GST-TFs on glutathione beads, 16-mer random dsDNA library, 0.1% formaldehyde crosslink after washing; high values mean tight binding
Details in all cases: protein: recombinant; tags: N-terminal GST; dsDNA, one strand shown
FLI1 = target: T1, FLI1 (Homo sapiens, UniProt Q01543 1-452)
T1 sequence: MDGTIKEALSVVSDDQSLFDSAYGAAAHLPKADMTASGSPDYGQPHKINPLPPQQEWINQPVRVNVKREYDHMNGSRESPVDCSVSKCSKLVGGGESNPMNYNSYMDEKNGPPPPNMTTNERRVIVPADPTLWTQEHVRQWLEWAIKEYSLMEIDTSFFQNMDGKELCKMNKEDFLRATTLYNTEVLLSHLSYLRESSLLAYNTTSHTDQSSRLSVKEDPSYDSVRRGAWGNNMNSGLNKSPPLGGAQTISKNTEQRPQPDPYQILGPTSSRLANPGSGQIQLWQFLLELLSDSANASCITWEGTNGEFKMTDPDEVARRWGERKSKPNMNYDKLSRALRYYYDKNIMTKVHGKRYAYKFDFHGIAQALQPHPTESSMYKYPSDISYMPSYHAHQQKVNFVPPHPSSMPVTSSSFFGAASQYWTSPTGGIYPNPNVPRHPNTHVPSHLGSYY
Summary of the method: (§1)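 After expression in yeast as GST fusions, human transcription factors were bound to glutathione beads, DNA-barcoded and mixed with a tag-only sample. The pools were incubated with 200 nmole of a 16-mer random double-stranded DNA library in Tris/NaCl/DTT/glycerol buffer (30 min, room temperature), washed and crosslinked with 0.1% formaldehyde. Proximity ligation with BsaI/T4 ligase ran for 1 h at 37 °C, before PCR amplification and sequencing on an Illumina NextSeq500. Binding signal is a hexamer's read frequency for a factor divided by its frequency for the tag-only sample.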

ELK1 = target: T2, ELK1 (Homo sapiens, UniProt P19419 1-428)
T2 sequence: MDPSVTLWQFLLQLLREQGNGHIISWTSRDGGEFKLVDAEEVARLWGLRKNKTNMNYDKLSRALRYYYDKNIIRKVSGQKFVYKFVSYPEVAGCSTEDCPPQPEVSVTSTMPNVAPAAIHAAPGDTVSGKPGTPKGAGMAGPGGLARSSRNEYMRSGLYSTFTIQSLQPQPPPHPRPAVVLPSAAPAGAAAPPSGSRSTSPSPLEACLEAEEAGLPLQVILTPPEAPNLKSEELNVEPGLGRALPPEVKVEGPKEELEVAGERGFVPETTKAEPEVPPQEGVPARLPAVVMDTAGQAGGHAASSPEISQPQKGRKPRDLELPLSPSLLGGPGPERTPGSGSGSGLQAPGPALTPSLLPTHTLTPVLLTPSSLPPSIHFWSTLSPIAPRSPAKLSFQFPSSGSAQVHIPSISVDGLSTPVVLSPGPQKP
Summary of the method: as §1

GABPA = target: T3, GABPA (Homo sapiens, UniProt Q06546 1-454)
T3 sequence: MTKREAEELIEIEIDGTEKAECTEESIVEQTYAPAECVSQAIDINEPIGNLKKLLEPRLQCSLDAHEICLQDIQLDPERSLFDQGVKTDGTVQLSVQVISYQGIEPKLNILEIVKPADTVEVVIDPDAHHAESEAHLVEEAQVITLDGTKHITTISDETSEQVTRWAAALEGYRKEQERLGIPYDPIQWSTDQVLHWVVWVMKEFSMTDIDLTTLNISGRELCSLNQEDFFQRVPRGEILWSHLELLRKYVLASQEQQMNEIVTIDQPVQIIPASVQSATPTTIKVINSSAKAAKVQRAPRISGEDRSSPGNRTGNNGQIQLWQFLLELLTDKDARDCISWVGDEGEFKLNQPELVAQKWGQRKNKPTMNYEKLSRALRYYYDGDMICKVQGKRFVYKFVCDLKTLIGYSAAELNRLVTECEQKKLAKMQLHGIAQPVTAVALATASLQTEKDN
Summary of the method: as §1

ERG = target: T4, ERG (Homo sapiens, UniProt P11308 1-479)
T4 sequence: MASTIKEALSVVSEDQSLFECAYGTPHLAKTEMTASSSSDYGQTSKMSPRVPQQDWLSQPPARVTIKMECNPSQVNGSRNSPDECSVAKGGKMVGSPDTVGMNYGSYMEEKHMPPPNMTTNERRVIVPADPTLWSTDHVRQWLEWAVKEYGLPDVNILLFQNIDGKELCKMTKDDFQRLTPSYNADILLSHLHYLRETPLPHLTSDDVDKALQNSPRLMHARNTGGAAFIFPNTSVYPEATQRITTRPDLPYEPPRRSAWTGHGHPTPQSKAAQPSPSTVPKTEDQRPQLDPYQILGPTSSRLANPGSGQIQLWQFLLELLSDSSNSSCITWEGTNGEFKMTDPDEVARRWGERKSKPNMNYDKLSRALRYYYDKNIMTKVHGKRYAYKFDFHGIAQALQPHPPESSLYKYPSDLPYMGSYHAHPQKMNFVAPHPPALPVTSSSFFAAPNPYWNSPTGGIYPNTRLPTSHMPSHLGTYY
Summary of the method: as §1

ELF1 = ELF1 (Homo sapiens, UniProt P32519 1-619)
Summary of the method: as §1

EHF = target: T5, EHF (Homo sapiens, UniProt Q9NZC4 1-300)
T5 sequence: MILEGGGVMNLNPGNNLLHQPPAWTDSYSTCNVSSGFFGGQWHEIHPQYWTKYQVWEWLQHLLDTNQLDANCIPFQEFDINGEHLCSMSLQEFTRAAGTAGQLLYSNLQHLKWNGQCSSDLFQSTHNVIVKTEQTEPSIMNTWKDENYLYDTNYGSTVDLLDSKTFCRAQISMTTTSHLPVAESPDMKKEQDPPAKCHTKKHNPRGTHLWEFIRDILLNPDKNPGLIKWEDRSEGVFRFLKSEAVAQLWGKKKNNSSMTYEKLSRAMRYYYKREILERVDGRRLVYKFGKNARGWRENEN
Summary of the method: as §1

SPI1 = SPI1 (Homo sapiens, UniProt P17947 1-270)
Summary of the method: as §1

SPIB = SPIB (Homo sapiens, UniProt Q01892 1-262)
Summary of the method: as §1

ELK3 = target: T6, ELK3 (Homo sapiens, UniProt P41970 1-407)
T6 sequence: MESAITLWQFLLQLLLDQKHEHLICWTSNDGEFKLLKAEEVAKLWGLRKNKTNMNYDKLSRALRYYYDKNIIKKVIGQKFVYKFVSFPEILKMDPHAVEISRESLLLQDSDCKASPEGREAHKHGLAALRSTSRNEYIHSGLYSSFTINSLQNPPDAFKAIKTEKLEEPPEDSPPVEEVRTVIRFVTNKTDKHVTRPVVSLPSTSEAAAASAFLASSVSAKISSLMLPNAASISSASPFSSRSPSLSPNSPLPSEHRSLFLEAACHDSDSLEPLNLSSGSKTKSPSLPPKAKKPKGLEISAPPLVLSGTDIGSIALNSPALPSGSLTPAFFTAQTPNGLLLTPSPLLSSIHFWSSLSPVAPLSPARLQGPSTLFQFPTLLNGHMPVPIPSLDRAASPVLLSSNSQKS
Summary of the method: as §1

Chain of SPIB (Q01892 whole entry): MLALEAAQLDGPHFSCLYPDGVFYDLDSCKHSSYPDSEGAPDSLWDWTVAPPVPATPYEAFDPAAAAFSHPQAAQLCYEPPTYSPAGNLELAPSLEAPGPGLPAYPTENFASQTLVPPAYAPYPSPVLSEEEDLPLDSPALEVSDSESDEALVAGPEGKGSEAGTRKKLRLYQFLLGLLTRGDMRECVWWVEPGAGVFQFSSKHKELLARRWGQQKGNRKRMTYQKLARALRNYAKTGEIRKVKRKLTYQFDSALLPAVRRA
Chain of ELF1 (P32519 whole entry): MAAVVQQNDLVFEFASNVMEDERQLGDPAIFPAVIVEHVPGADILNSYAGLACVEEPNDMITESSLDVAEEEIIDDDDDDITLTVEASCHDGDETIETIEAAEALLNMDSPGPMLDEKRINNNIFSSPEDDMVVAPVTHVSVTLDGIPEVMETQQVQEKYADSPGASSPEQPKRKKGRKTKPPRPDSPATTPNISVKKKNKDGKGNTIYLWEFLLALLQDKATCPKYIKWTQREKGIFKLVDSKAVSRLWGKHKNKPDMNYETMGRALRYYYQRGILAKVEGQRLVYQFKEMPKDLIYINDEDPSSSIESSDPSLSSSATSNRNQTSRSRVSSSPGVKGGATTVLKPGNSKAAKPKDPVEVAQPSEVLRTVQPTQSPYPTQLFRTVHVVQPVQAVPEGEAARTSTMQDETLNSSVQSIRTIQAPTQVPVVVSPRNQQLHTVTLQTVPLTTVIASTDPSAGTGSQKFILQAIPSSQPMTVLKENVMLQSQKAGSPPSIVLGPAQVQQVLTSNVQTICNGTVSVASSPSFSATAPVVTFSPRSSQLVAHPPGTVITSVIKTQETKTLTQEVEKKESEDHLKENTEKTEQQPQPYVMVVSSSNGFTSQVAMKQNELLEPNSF

AAAAGA
binding signal (FLI1): 1.11 fold enrichment (6-mer frequency, TF over GST control) | binding signal (ELK1): 1.19 fold enrichment (6-mer frequency, TF over GST control) | binding signal (GABPA): 1.19 fold enrichment (6-mer frequency, TF over GST control) | binding signal (ERG): 1.06 fold enrichment (6-mer frequency, TF over GST control) | binding signal (ELF1): 1.06 fold enrichment (6-mer frequency, TF over GST control) | binding signal (EHF): 1.2 fold enrichment (6-mer frequency, TF over GST control) | binding signal (SPI1): 1.5 fold enrichment (6-mer frequency, TF over GST control) | binding signal (SPIB): 1.26 fold enrichment (6-mer frequency, TF over GST control) | binding signal (ELK3): 1.11 fold enrichment (6-mer frequency, TF over GST control)

ACTCCT
binding signal (FLI1): 1.67 fold enrichment (6-mer frequency, TF over GST control) | binding signal (ELK1): 1.55 fold enrichment (6-mer frequency, TF over GST control) | binding signal (GABPA): 1.45 fold enrichment (6-mer frequency, TF over GST control) | binding signal (ERG): 1.45 fold enrichment (6-mer frequency, TF over GST control) | binding signal (ELF1): 1.57 fold enrichment (6-mer frequency, TF over GST control) | binding signal (EHF): 1.52 fold enrichment (6-mer frequency, TF over GST control) | binding signal (SPI1): 1.42 fold enrichment (6-mer frequency, TF over GST control) | binding signal (SPIB): 1.57 fold enrichment (6-mer frequency, TF over GST control) | binding signal (ELK3): 1.5 fold enrichment (6-mer frequency, TF over GST control)

TCAAAT
binding signal (FLI1): 1.04 fold enrichment (6-mer frequency, TF over GST control) | binding signal (ELK1): 1.05 fold enrichment (6-mer frequency, TF over GST control) | binding signal (GABPA): 1.14 fold enrichment (6-mer frequency, TF over GST control) | binding signal (ERG): 1.06 fold enrichment (6-mer frequency, TF over GST control) | binding signal (ELF1): 1.15 fold enrichment (6-mer frequency, TF over GST control) | binding signal (EHF): 1.07 fold enrichment (6-mer frequency, TF over GST control) | binding signal (SPI1): 1.11 fold enrichment (6-mer frequency, TF over GST control) | binding signal (SPIB): 1.05 fold enrichment (6-mer frequency, TF over GST control) | binding signal (ELK3): 1.03 fold enrichment (6-mer frequency, TF over GST control)

ATGTGT
binding signal (FLI1): 1.04 fold enrichment (6-mer frequency, TF over GST control) | binding signal (ELK1): 1.11 fold enrichment (6-mer frequency, TF over GST control) | binding signal (GABPA): 1.06 fold enrichment (6-mer frequency, TF over GST control) | binding signal (ERG): 1.03 fold enrichment (6-mer frequency, TF over GST control) | binding signal (ELF1): 1.03 fold enrichment (6-mer frequency, TF over GST control) | binding signal (EHF): 1.08 fold enrichment (6-mer frequency, TF over GST control) | binding signal (SPI1): 1.08 fold enrichment (6-mer frequency, TF over GST control) | binding signal (SPIB): 1.11 fold enrichment (6-mer frequency, TF over GST control) | binding signal (ELK3): 1.06 fold enrichment (6-mer frequency, TF over GST control)

CCTCTT
binding signal (FLI1): 1.5 fold enrichment (6-mer frequency, TF over GST control) | binding signal (ELK1): 1.45 fold enrichment (6-mer frequency, TF over GST control) | binding signal (GABPA): 1.6 fold enrichment (6-mer frequency, TF over GST control) | binding signal (ERG): 1.68 fold enrichment (6-mer frequency, TF over GST control) | binding signal (ELF1): 1.5 fold enrichment (6-mer frequency, TF over GST control) | binding signal (EHF): 1.71 fold enrichment (6-mer frequency, TF over GST control) | binding signal (SPI1): 2.57 fold enrichment (6-mer frequency, TF over GST control) | binding signal (SPIB): 1.67 fold enrichment (6-mer frequency, TF over GST control) | binding signal (ELK3): 1.66 fold enrichment (6-mer frequency, TF over GST control)

GATTTC
binding signal (FLI1): 1.77 fold enrichment (6-mer frequency, TF over GST control) | binding signal (ELK1): 1.78 fold enrichment (6-mer frequency, TF over GST control) | binding signal (GABPA): 1.55 fold enrichment (6-mer frequency, TF over GST control) | binding signal (ERG): 2.15 fold enrichment (6-mer frequency, TF over GST control) | binding signal (ELF1): 1.62 fold enrichment (6-mer frequency, TF over GST control) | binding signal (EHF): 1.71 fold enrichment (6-mer frequency, TF over GST control) | binding signal (SPI1): 1.67 fold enrichment (6-mer frequency, TF over GST control) | binding signal (SPIB): 1.72 fold enrichment (6-mer frequency, TF over GST control) | binding signal (ELK3): 1.73 fold enrichment (6-mer frequency, TF over GST control)

TAAACA
binding signal (FLI1): 1.19 fold enrichment (6-mer frequency, TF over GST control) | binding signal (ELK1): 1.2 fold enrichment (6-mer frequency, TF over GST control) | binding signal (GABPA): 1.19 fold enrichment (6-mer frequency, TF over GST control) | binding signal (ERG): 1.21 fold enrichment (6-mer frequency, TF over GST control) | binding signal (ELF1): 1.22 fold enrichment (6-mer frequency, TF over GST control) | binding signal (EHF): 1.2 fold enrichment (6-mer frequency, TF over GST control) | binding signal (SPI1): 1.21 fold enrichment (6-mer frequency, TF over GST control) | binding signal (SPIB): 1.16 fold enrichment (6-mer frequency, TF over GST control) | binding signal (ELK3): 1.23 fold enrichment (6-mer frequency, TF over GST control)
